# Measured values taken from PubChem BioAssay AID651704 (Broad Institute, 2012).
# Out of some 350,000 compounds screened, about 1,600 (0.46%) were called active.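 The calls were made as follows: active = every replicate reaching a set inhibition limit, whatever the replicate mean (cut at about 25% in these data); inconclusive = mean inhibition reaches that limit but some replicates miss it; inactive = the rest.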 This excerpt belongs to a sample that is enriched for actives.
# Biological target: Protein AF-9 (Homo sapiens) (UniProt P42568)
# Sequence (P42568 whole entry, looked up): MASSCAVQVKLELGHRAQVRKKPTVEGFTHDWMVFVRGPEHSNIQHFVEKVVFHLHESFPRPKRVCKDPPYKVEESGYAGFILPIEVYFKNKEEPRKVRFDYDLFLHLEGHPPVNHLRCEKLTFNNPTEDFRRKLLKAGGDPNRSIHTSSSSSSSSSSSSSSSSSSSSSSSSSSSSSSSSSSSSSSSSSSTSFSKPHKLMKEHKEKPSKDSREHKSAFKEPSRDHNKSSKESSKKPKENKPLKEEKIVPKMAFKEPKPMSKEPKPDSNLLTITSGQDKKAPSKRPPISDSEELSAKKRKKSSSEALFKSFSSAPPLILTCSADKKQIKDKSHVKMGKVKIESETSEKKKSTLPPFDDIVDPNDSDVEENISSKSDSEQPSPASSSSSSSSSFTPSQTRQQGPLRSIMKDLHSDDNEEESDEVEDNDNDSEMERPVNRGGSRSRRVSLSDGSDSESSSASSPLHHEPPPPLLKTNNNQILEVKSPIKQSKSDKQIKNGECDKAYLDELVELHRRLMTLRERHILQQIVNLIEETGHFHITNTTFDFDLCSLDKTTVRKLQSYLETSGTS
# Test: MLL-AF4/AF9 protein interaction blockers – biochemical, AlphaScreen, biotin-AF4 peptide, FLAG-AF9, single point, primary screen (AID 651704);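 also: 0% = plate neutral control median and 100% = total signal loss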
# Conditions: biotin-AF4 peptide binding to FLAG-AF9, at 10 µM, active compounds read high
row,Compound,inhibition
1,O=C(NC[C@@H]1CC[C@H]2NC[C@H]2O1)C1CCCC1,-2.73% (inactive)
2,COC(=O)[C@H]1[C@H](CO)[C@H]2Cn3c(ccc(-c4ccccc4F)c3=O)[C@@H]1N2C(=O)C1CCC1,1.06% (inactive)
3,Cc1ncoc1C(=O)NCC1=C(c2cccc3ccccc23)C[C@@H]2CC[C@H]1N2Cc1ccco1,3.14% (inactive)
4,COc1ccc2c(c1)NP(=S)(c1ccccc1)N2 (stereo not given),-0.621% (inactive)
5,O=c1[nH]c2ccccc2n1C1CCN(C(c2ccnc3ccccc23)c2nnnn2Cc2ccccc2)CC1 (stereo not given),-0.349% (inactive)
6,CC(C)CN1Cc2cc(N3CCCCC3)ccc2-n2nncc2C1,6.47% (inactive)
7,COC(=O)C1=C(c2ccc(OCc3ccccc3)cc2)C[C@@H]2CC[C@H]1N2C(=O)NCc1ccc(Cl)cc1,-0.419% (inactive)
8,O=C(O)[C@@H]1[C@@H](CO)[C@@H]2Cn3c(ccc(-c4ccccc4F)c3=O)[C@H]1N2C(=O)c1cccnc1,1.92% (inactive)
9,O=C1NCN(c2ccccc2)C12CCN(C(c1cccs1)c1nnnn1C1CCCCC1)CC2 (stereo not given),8.26% (inactive)
10,CCC1(C)CC(CCNCc2ccc(N(C)C)cc2)(c2ccc(F)cc2)CCO1 (stereo not given),28.4% (active)
11,O=c1[nH]c2ccccc2n1C1CCN(C(c2ccccc2)c2nnnn2Cc2ccccc2)CC1 (stereo not given),2.84% (inactive)
12,Cc1cc2ccccn2c1C(C[N+](=O)[O-])c1c(F)cccc1Cl (stereo not given),25.5% (active)
13,O=C(O)COc1ccccc1/C=C1\C(=O)NC(=O)N(CCC2=CCCCC2)C1=O,51.4% (active)
14,O=C1NC(=O)N(CCc2ccc(F)cc2)C(=O)/C1=C/C=C/c1ccccc1,7.75% (inactive)
15,O=C1NC(=O)N(Cc2ccco2)C(=O)/C1=C\c1cccn1CCOc1ccccc1,-1.69% (inactive)
16,CCOC(=O)[C@]12Cc3cc(OC)ccc3[C@H]1N(C(C)C)C(=O)c1ccccc12,-1.49% (inactive)
17,CSCCC(c1nnnn1C(C)(C)C)N1CCC(n2c(=O)[nH]c3ccccc32)CC1 (stereo not given),14% (inactive)
18,C[C@@H]1CN([C@H](C)CO)C(=O)CCCn2cc(nn2)CO[C@@H]1CN(C)C(=O)Oc1cccc2ccccc12,-0.246% (inactive)
19,CCn1cc(CN2CCCC(C(=O)c3cccc(C(F)(F)F)c3)C2)cn1 (stereo not given),0.062% (inactive)
20,CCOc1cccc(=NC2CCCCC2)c2c(C)[nH]c(C)c12,31.5% (active)
